# In PubChem BioAssay:
# The source made the active and inactive calls. Unless noted, the rule behind the calls is not given here.
# Experiments:
# [1] = test system: Wnt5a (protein binding on small-molecule microarray); test: small molecules binding Wnt5a protein – biophysical, small-molecule microarray, 635/667 nm fluorescence, primary screen (AID 1142); conditions: 635 nm fluorescence, higher = more signal;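 note: fluorescence read at 667 nm with signal to noise per printed feature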
# [2] = ATP-based viability of Huh7 replicon cells – cell-based, CellTiter-Glo luminescence, basal, 48 h, cytotoxicity control for HCV replication inhibitor project, primary screen (AID 1143); conditions: higher = more signal, called active from +8 up or from −8 down;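 note: Huh7 hepatoma cells carrying a hepatitis C replication reporter with no stimulus; test concentration not given here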
# [3] = Pseudomonas biofilm growth suppression – PAO1 strain, BacTiter-Glo luminescence, LB-PBS, primary screen (AID 1144); conditions: P. aeruginosa PAO1 biofilm, 12 h, higher = more signal
# [4] = basal CRE-LacZ reporter activity in PC12 – cell-based, unstimulated, primary screen (AID 1145); conditions: no forskolin, luminescence, 4.5 h, higher = more signal, called active from +8 up or from −8 down
# [5] = forskolin-driven CRE-LacZ activity in PC12 – cell-based, CRE-LacZ reporter, forskolin-stimulated, primary screen (AID 1146); conditions: luminescence, 4.5 h, higher = more signal, called active from +8 up or from −8 down;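 note: PC12 cells with 6xCRE LacZ reporter stimulated by forskolin 10 µM; beta-galactosidase reporter signal reflecting CREB driven transcription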
# [6] = molecular target: Streptavidin (Streptomyces avidinii) (UniProt P22629); test: compounds binding control protein streptavidin – biophysical, small-molecule microarray, 635/667 nm fluorescence, artefact control for SMM compound annotation, primary screen (AID 1147); conditions: higher = more signal;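 note: signal reflects streptavidin binding to arrayed compounds as a control protein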
# Streptavidin (Streptomyces avidinii), sequence (P22629 whole entry, looked up): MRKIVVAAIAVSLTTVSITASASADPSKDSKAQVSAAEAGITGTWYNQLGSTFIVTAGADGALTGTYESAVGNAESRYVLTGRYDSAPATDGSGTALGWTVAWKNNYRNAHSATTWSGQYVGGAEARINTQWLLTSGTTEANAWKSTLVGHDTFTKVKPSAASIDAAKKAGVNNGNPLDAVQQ
# [7] = probe aInhba binding on compound microarray – biochemical, small-molecule microarray, 635/667 nm fluorescence, primary screen (AID 1148); conditions: higher = more signal;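 note: score merges 667nm spot fluorescence with signal-to-noise for antibody binding to printed compounds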
# Torsin-1A (Homo sapiens) [8] = molecular target: Torsin-1A (Homo sapiens) (UniProt O14656); test: TOR1A wild-type binding on microarray – cell lysate, small-molecule microarray, lysate, 635/667 nm, primary screen (AID 1149); conditions: COS7 hTOR1A-WT lysate, 635 nm fluorescence, higher = more signal
# Torsin-1A (Homo sapiens), sequence (O14656 whole entry, looked up): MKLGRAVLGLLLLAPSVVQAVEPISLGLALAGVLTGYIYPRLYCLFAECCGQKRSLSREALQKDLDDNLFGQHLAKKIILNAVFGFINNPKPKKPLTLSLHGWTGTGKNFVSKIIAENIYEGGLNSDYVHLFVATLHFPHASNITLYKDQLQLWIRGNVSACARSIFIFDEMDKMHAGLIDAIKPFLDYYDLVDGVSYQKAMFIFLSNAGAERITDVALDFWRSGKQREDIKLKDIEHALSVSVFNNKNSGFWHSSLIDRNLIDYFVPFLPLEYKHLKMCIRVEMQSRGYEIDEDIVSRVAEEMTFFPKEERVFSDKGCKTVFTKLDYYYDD
# Torsin-1A (Homo sapiens) [9] = molecular target: Torsin-1A (Homo sapiens) (UniProt O14656); test: torsin A mutant lysate binding on microarrays – cell lysate, small-molecule microarray, COS7 lysate, 635/667 nm fluorescence, primary screen (AID 1150); conditions: COS7 hTOR1A mutant lysate, 635 nm fluorescence, higher = more signal;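 note: score pools 667 nm emission and signal to noise measuring lysate protein binding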
# [10] = test system: Sonic hedgehog protein (Shh); test: Sonic hedgehog microarray binding compounds – biochemical, small-molecule microarray, 635/667 nm fluorescence, primary screen (AID 1151); conditions: 635 nm fluorescence, higher = more signal;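 note: Shh protein binding to compounds spotted on small-molecule microarray slides; score combines spot fluorescence intensity with signal-to-noise across triplicate slides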
# [11] = optical density shifts of acrAB sulA E. coli – strain DRC41, OD650, 48 h, E. coli filamentation inducer project, primary screen (AID 1152); conditions: higher = more signal, called active from +8 up or from −8 down;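 note: E. coli MC1000 strain DRC41 lacking acrAB efflux pump and sulA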
# [12] = probe aLefty1 binding on compound microarray – biochemical, small-molecule microarray, 635/667 nm fluorescence, primary screen (AID 1153); conditions: higher = more signal;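 note: score merges spot fluorescence with signal-to-noise ratio from the scanned slide images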
# [13] = plasmodial surface anion channel blockers, osmotic lysis – cell-based, P. falciparum Indochina, OD700, 1 h, primary screen (AID 1154); conditions: P. falciparum Indochina infected RBC osmotic lysis, higher = more signal, called active from +8 up or from −8 down
# [14] = plasmodial surface anion channel blockers, osmotic lysis – cell-based, P. falciparum Indochina, OD700, 2 h, primary screen (AID 1155);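 note: lysis reports solute entry through the parasite surface anion channel PSAC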; conditions: P. falciparum Indochina infected erythrocytes, higher = more signal, called active from +8 up or from −8 down
# [15] = changes in parasitized red cell lysis, either direction – P. falciparum Indochina, OD700, 3 h, PSAC antagonist project, primary screen (AID 1156); conditions: P. falciparum-infected erythrocytes, osmotic lysis, higher = more signal, called active from +8 up or from −8 down
# [16] = plasmodial surface anion channel blockers, osmotic lysis – cell-based, P. falciparum Indochina, OD700, 18 h, primary screen (AID 1157); conditions: P. falciparum Indochina infected erythrocytes, osmotic lysis OD700, 18 h; higher = more signal, called active from +8 up or from −8 down
# [17] = S6 kinase pathway phospho-S6 level changes – cell-based, A549, cytoblot, luminescence, serum-stimulated, primary screen (AID 1158); conditions: 5 h, higher = more signal;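 note: serum-stimulated A549 lung adenocarcinoma cells; signal is phosphorylated S6 detected by cytoblot immunostaining with HRP secondary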
# [18] = molecular target: NADPH oxidase 2 (Homo sapiens) (UniProt P04839); test: compounds shifting NOX2 Amplex Red fluorescence – cell-based, HEK293-NOX2, PMA-stimulated, NOX inhibitor project, primary screen (AID 1159); conditions: 45 min, higher = more signal, called active from +8 up or from −8 down; note: test concentration not given here
# NADPH oxidase 2 (Homo sapiens), sequence (P04839 whole entry, looked up): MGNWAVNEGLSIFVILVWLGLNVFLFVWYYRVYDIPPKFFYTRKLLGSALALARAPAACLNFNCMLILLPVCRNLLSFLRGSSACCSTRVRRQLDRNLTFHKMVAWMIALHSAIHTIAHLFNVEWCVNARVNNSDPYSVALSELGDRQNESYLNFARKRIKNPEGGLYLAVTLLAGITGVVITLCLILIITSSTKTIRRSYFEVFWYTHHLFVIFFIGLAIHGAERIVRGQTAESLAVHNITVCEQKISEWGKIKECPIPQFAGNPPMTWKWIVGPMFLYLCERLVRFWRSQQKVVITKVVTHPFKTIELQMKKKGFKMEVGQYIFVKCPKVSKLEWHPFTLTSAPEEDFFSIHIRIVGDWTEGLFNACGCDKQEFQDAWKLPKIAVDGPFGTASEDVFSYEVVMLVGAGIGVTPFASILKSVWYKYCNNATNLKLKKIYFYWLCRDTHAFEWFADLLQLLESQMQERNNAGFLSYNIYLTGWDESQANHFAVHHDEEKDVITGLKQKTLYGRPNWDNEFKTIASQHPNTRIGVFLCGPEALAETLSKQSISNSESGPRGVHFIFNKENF
# [19] = molecular target: NADPH oxidase 4 (Homo sapiens) (UniProt Q9NPH5); test: compounds shifting NOX4 Amplex Red fluorescence – cell-based, HEK293-NOX4, tetracycline-induced, NOX inhibitor project, primary screen (AID 1160); conditions: HEK293-NOX4, Amplex Red H2O2 fluorescence, 45 min; higher = more signal, called active from +8 up or from −8 down
# NADPH oxidase 4 (Homo sapiens), sequence (Q9NPH5 whole entry, looked up): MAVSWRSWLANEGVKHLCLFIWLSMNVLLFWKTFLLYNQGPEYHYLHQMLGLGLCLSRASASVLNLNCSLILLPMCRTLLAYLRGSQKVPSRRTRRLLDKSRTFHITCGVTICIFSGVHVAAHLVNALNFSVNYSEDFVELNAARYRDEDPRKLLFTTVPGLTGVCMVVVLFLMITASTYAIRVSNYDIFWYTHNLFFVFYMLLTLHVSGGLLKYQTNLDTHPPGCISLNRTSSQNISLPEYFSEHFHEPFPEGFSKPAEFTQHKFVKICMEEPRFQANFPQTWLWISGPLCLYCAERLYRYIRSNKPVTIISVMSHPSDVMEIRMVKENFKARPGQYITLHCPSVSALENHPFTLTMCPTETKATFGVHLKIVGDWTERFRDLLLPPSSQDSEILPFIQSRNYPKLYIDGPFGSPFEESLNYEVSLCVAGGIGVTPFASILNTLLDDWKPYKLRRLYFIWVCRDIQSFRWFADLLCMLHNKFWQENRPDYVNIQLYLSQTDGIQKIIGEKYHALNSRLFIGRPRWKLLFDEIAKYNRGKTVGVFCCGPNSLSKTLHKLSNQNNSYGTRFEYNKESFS
# [20] = molecular target: NADPH oxidase 5 (Homo sapiens) (UniProt Q96PH1); test: compounds shifting NOX5 Amplex Red fluorescence – cell-based, HEK293-NOX5, NOX inhibitor project, primary screen (AID 1161); conditions: HEK293-NOX5, ionomycin, 45 min, higher = more signal
# NADPH oxidase 5 (Homo sapiens), sequence (Q96PH1 whole entry, looked up): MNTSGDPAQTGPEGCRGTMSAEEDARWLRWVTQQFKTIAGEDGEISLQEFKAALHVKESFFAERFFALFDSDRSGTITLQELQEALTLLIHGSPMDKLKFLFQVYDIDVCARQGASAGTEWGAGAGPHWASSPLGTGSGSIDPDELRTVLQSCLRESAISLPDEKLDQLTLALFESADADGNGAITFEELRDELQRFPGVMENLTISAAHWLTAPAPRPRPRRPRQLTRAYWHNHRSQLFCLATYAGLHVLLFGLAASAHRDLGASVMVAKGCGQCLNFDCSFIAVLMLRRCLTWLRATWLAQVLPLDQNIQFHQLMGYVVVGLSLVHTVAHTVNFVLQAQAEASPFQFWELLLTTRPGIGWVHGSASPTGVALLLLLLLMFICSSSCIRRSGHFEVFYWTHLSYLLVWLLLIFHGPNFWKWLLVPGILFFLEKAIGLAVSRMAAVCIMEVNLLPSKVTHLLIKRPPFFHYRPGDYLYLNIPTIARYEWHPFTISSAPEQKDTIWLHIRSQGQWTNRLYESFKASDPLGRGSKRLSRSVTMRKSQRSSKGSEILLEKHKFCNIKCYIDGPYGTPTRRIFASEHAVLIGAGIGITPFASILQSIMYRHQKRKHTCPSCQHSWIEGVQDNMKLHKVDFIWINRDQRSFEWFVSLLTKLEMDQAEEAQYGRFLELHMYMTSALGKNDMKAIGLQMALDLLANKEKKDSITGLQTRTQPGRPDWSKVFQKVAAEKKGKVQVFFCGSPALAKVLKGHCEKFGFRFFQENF
structure (smiles),measurement,setting,value
CC#CC(=O)Oc1ccccc1C=CC(=O)OCC,composite z-score,[1],-0.0407
same,z-score,[2],-1.99 (inactive)
same,z-score,[3],-1.69 (inactive)
same,z-score,[4],-0.0696 (inactive)
same,z-score,[5],1.7 (inactive)
same,composite z-score,[6],0.066
same,composite z-score,[7],-0.206
same,composite z-score,Torsin-1A (Homo sapiens) [8],-0.402
same,composite z-score,Torsin-1A (Homo sapiens) [9],0.222
same,composite z-score,[10],0.0449
same,z-score,[11],-0.158 (inactive)
same,composite z-score,[12],-0.0011
same,z-score,[13],8.09 (active)
same,z-score,[14],1.47 (inactive)
same,z-score,[15],0.692 (inactive)
same,z-score,[16],0.903 (inactive)
same,z-score,[17],-0.275
same,z-score,[18],-0.405 (inactive)
same,z-score,[19],-0.806 (inactive)
same,z-score,[20],1.8
CN(C)CCCCCCNC(=O)[C@H]1C[C@H]2C(=O)N[C@@H](CCCCN)C(=O)N2[C@H]1c1cccc(OCCO)c1,composite z-score,[1],1.73
same,z-score,[2],0.0574 (inactive)
same,z-score,[3],0.949 (inactive)
same,z-score,[4],0.688 (inactive)
same,z-score,[5],0.691 (inactive)
same,composite z-score,[6],2.14
same,composite z-score,[7],0.778
same,composite z-score,Torsin-1A (Homo sapiens) [8],3.76
same,composite z-score,Torsin-1A (Homo sapiens) [9],3.35
same,composite z-score,[10],1.43
same,z-score,[11],-0.497 (inactive)
same,composite z-score,[12],2.71
same,z-score,[13],2.2 (inactive)
same,z-score,[14],0.192 (inactive)
same,z-score,[15],0.32 (inactive)
same,z-score,[16],0.229 (inactive)
same,z-score,[17],-0.268
same,z-score,[18],1.65 (inactive)
same,z-score,[19],1.03 (inactive)
same,z-score,[20],1.24
NC(=O)N1C(=O)C2C(C1=O)C1C=C(c3ccc(CO)cc3)C2C(c2cccs2)N1Cc1cccc(OC(F)(F)F)c1 (stereo not given),composite z-score,[1],0.24
same,z-score,[2],-3.63 (inactive)
same,z-score,[3],0.945 (inactive)
same,z-score,[4],1.08 (inactive)
same,z-score,[5],-1.58 (inactive)
same,composite z-score,[6],0.514
same,composite z-score,[7],0.29
same,composite z-score,Torsin-1A (Homo sapiens) [8],0.635
same,composite z-score,Torsin-1A (Homo sapiens) [9],0.522
same,composite z-score,[10],0.235
same,z-score,[11],-3.19 (inactive)
same,composite z-score,[12],0.424
same,z-score,[13],3.08 (inactive)
same,z-score,[14],-0.687 (inactive)
same,z-score,[15],0.195 (inactive)
same,z-score,[16],-1.98 (inactive)
same,z-score,[17],2.65
same,z-score,[18],-1.02 (inactive)
same,z-score,[19],-1.22 (inactive)
same,z-score,[20],-1.25
CO[C@H]1O[C@H](CO)[C@@H](OC(=O)Nc2ccccc2)[C@H](OC(=O)Nc2ccccc2)[C@@H]1OC(=O)Nc1ccccc1,composite z-score,[1],1.13
same,z-score,[2],-4.73 (inactive)
same,z-score,[3],-0.309 (inactive)
same,z-score,[4],0.101 (inactive)
same,z-score,[5],-0.825 (inactive)
same,composite z-score,[6],0.467
same,composite z-score,[7],0.347
same,composite z-score,Torsin-1A (Homo sapiens) [8],0.451
same,composite z-score,Torsin-1A (Homo sapiens) [9],0.872
same,composite z-score,[10],1.48
same,z-score,[11],-0.24 (inactive)
same,composite z-score,[12],-0.369
same,z-score,[13],6.99 (inactive)
same,z-score,[14],1.35 (inactive)
same,z-score,[15],0.111 (inactive)
same,z-score,[16],1.18 (inactive)
same,z-score,[17],0.725
same,z-score,[18],-3.38 (inactive)
same,z-score,[19],-0.394 (inactive)
same,z-score,[20],-1.13
COCCOC(=O)N1C(=O)[C@@]2(c3cc(C#CCNC(N)=O)ccc31)[C@H](C(=O)Nc1nc3ccccc3s1)[C@H]1C(=O)O[C@H](c3ccccc3)[C@H](c3ccccc3)N1[C@@H]2c1ccc(OCCO)cc1,composite z-score,[1],0.341
same,z-score,[2],0.759 (inactive)
same,z-score,[3],-0.609 (inactive)
same,z-score,[4],-0.874 (inactive)
same,z-score,[5],-0.274 (inactive)
same,composite z-score,[6],0.664
same,composite z-score,[7],0.261
same,composite z-score,Torsin-1A (Homo sapiens) [8],-0.0017
same,composite z-score,Torsin-1A (Homo sapiens) [9],0.452
same,composite z-score,[10],0.969
same,z-score,[11],-0.537 (inactive)
same,composite z-score,[12],0.729
same,z-score,[13],2.48 (inactive)
same,z-score,[14],1.23 (inactive)
same,z-score,[15],0.0531 (inactive)
same,z-score,[16],0.559 (inactive)
same,z-score,[17],-0.0692
same,z-score,[18],1.42 (inactive)
same,z-score,[19],1.19 (inactive)
same,z-score,[20],1.4
C=C[C@H](OC)[C@@H](OC(=O)Nc1ccc(OC)cc1)c1ccc(O)c(F)c1,composite z-score,[1],-0.311
same,z-score,[2],-3.6 (inactive)
same,z-score,[3],-0.689 (inactive)
same,z-score,[4],1.24 (inactive)
same,z-score,[5],3.4 (inactive)
same,composite z-score,[6],-1.2
same,composite z-score,[7],-0.179
same,composite z-score,Torsin-1A (Homo sapiens) [8],0.732
same,composite z-score,Torsin-1A (Homo sapiens) [9],-0.11
same,composite z-score,[10],0.665
same,z-score,[11],0.496 (inactive)
same,composite z-score,[12],0.0921
same,z-score,[13],4.19 (inactive)
same,z-score,[14],0.484 (inactive)
same,z-score,[15],-0.433 (inactive)
same,z-score,[16],0.253 (inactive)
same,z-score,[17],-0.102
same,z-score,[18],-1.5 (inactive)
same,z-score,[19],1.1 (inactive)
same,z-score,[20],5.13
O=C(NCCO)C1=C[C@H](Oc2ccccc2I)[C@@H](O)[C@H](N(Cc2ccco2)C(=O)Cc2ccccc2)C1,composite z-score,[1],0.234
same,z-score,[2],0.0266 (inactive)
same,z-score,[3],-0.0382 (inactive)
same,z-score,[4],-0.78 (inactive)
same,z-score,[5],0.603 (inactive)
same,composite z-score,[6],0.317
same,composite z-score,[7],-0.202
same,composite z-score,Torsin-1A (Homo sapiens) [8],0.303
same,composite z-score,Torsin-1A (Homo sapiens) [9],0.0805
same,composite z-score,[10],0.412
same,z-score,[11],-0.673 (inactive)
same,composite z-score,[12],0.0752
same,z-score,[13],0.877 (inactive)
same,z-score,[14],0.799 (inactive)
same,z-score,[15],1.1 (inactive)
same,z-score,[16],0.304 (inactive)
same,z-score,[17],0.202
same,z-score,[18],1.34 (inactive)
same,z-score,[19],0.254 (inactive)
same,z-score,[20],0.351
CCCc1cc2c(n1Cc1cc(F)cc(F)c1)C(C)C1CN(C(=O)c3ccccc3)C(C)(C(=O)OC)C21 (stereo not given),composite z-score,[1],0.239
same,z-score,[2],-2.5 (inactive)
same,z-score,[3],0.335 (inactive)
same,z-score,[4],0.587 (inactive)
same,z-score,[5],1.31 (inactive)
same,composite z-score,[6],1.4
same,composite z-score,[7],0.786
same,composite z-score,Torsin-1A (Homo sapiens) [8],0.361
same,composite z-score,Torsin-1A (Homo sapiens) [9],1.58
same,composite z-score,[10],-0.236
same,z-score,[11],-1.55 (inactive)
same,composite z-score,[12],0.269
same,z-score,[13],3.82 (inactive)
same,z-score,[14],0.144 (inactive)
same,z-score,[15],1.95 (inactive)
same,z-score,[16],0.251 (inactive)
same,z-score,[17],-0.712
same,z-score,[18],-1.69 (inactive)
same,z-score,[19],-2.91 (inactive)
same,z-score,[20],-2.52
